Structures are written as SMILES. Several values for one entry are separate records, joined by “and”; a condition that tells them apart may be missing. Equal values may be shown once. Hit rate of the full screen: of about 310,000 compounds, about 11,000 (3.5%) were called active. Another 4% or so got no clear call; they are omitted. This excerpt belongs to a sample that is enriched for actives. A structure can be active in one record and inactive in another. Values without a mark were called inactive. Calls follow the shape of the dose curve; as a rule, active = well fitted inhibition curve with a large enough effect; inconclusive = small, poorly fitted or top-dose-only effect, or another doubt; inactive = no such curve, though single readings can be large or run the other way.
Potency is read from the fitted curve at half-maximal effect.

The assay deals with 4'-phosphopantetheinyl transferase ffp (Bacillus subtilis) (UniProt Q9F4F7). As to the kind of experiment: qHTS Assay for Inhibitors of Bacillus subtilis Sfp phosphopantetheinyl transferase (PPTase).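 Also: the enzyme is Sfp with the accession as filed and its product quenches rhodamine fluorescence.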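 As to largest response in the series, negative = inhibition: 0% = enzyme reaction without inhibitor and -100% = no enzyme wells.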 The conditions noted are these: Biochemical Sfp PPTase activity. From the text: Assay Submitter: Michael Burkart, University of California, San Diego
Screening Center PI: Austin, C.P.
Screening Center: NIH Chemical Genomics Center [NCGC]
The covalent attachment of a phosphopantetheinyl (4'-PP) arm to a variety of synthases and other proteins is a key posttranslational protein modification. The 4'-PP is installed on the proteins post-translationally from coenzyme A (CoA) on a conserved serine residue by action of phosphopantetheinyl transferase (PPTase) enzymes. Phosphopantetheinylation is essential for synthase activity, and removal of the PPTase gene precludes natural product synthesis in microorganisms, or in the case of fatty acid biosynthesis, renders the organism unviable. PPTase enzymes belong to a distinct structural superfamily. Within bacteria, these enzymes are grouped into two classes based upon primary structure, the AcpS-Type and Sfp-Type PPTases.
Sfp-type PPTases, corresponding to an activator of surfactin production in Bacillus subtilis, are responsible for modifying type I polyketide and nonribosomal peptide synthases of prokaryotes. Sfp-type PPTases are responsible for the activation of a variety of pathogen-associated virulence factors. Among these compounds are toxins such as mycolactone from Mycobacterium ulcerans, siderophores such as vibriobactin from Vibrio cholerae or mycobactin from Mycobacterium tuberculosis, as well as the mycolic acids which form the waxy cell wall of Mycobacteria. The biosyntheses of these natural products are considered attractive targets for drug design.
In search of small molecule Sfp-PPTase inhibitors, a fluorescence quenching assay was developed for detection of Bacillus subtilis Sfp-PPTase enzymatic activity in a miniaturized high-throughput format. The consensus ybbr acceptor peptide […] was N-terminally labeled with Black Hole Quencher-2 (BHQ-2) and used in combination with rhodamine-labeled coenzyme A as a co-substrate.
Inhibition of Sfp-PPTase was detected by recording the fluorescence intensity change over a 30-minute reaction period at a 525 nm excitation and 598 nm emission. Reagents were supplied by Michael Burkart and Timothy Foley, University of California at San Diego.
This BioAssay deposition is for validation of the developed Sfp-PPtase assay.
Assay Buffer: 50 mM Hepes-Na pH 7.6, 10 mM MgCl2, 0.01% Nonidet P-40, and 0.01% BSA.
3 uL of Sfp-PPTase enzyme (final concentration 15 nM) and 1 uL of substrate mixture (final concentration for rhodamine-CoA and BHQ-2-YbbR 5 uM and 12.5 uM, respectively) dispensed in columns 1, 2, 5 - 48. Columns 1 and 2 used to generate neutral control (uninhibited reaction)
Three uL of reagents, consisting of buffer (in columns 3 and 4 as negative control) and Sfp-PPTase (in columns 1, 2, 5 - 48) were dispensed into 1,536-well Greiner black solid bottom plate. Compounds (23 nL) were transferred via Kalypsys pintool equipped with 1,536-pin array. The plate was incubated for 15 min at room temperature, followed by the addition of 1 uL substrate to start the reaction. The plate was then centrifuged at 1000 rpm for 15 seconds, and the fluorescence intensity recorded on a ViewLux High-throughput CCD imager (Perkin-Elmer) using standard BODIPY optics (525 nm excitation and 598 nm emission). The plate was then incubated for 30 minutes, and a second read on the ViewLux was performed. The fluorescence intensity difference over the 30-minute period was used to calculate the respective reaction rate for each well.
(In general: qHTS replaces the single test concentration by a dilution series.)
For `Cc1c(-c2cccc(Cl)c2)nc2ccccc2c1C(=O)OCC(=O)N(C)C1CCS(=O)(=O)C1` (stereo unspecified), the largest response in the series, negative = inhibition is 1.32%.

As to `CNC(=O)c1c(NC(NC(=O)c2ccco2)C(=O)c2ccc(Cl)cc2)sc2c1CCCC2` (stereo unspecified), the Potency was 25.1 µM (active).

Regarding `O=C(N/N=C/c1cccc(OC(=O)c2ccc([N+](=O)[O-])cc2)c1)c1cccnc1`, the largest response in the series, negative = inhibition is 10%.

With `COc1cc(C=O)c(Br)cc1OCC(=O)NCc1ccccc1`, the largest response in the series, negative = inhibition was 11.5%.

Consider `COc1cccc(OC)c1C(=O)Nc1ccc2c(c1)n(C)c(=O)n2C`, for which the largest response in the series, negative = inhibition was 6.56%.

Turning to `CCc1ccc(NC(=O)Cn2nnc(C(=O)NCc3ccc(OC)cc3)c2N)cc1`, the largest response in the series, negative = inhibition was 4.14%.

`CCC(=O)Nc1nc(C)c(C(=O)Nc2cccc(Cl)c2)s1`: the largest response in the series, negative = inhibition was 8.26%.

For `O=C(Nc1cc(-c2nc3ncccc3o2)ccc1Cl)c1ccco1`, the largest response in the series, negative = inhibition is 0.0878%.

Take `COc1ccc(NC(=O)Cn2ncn3c(cc4ccccc43)c2=O)c(OC)c1OC`: the largest response in the series, negative = inhibition is 14.8%.

Take `CCOC(=O)c1c(C)nn(-c2ncccc2NC(=O)CCC(=O)O)c1C`: the Potency is 89.1 µM (active).

Take `CN(CC1CCCO1)S(=O)(=O)c1ccc(C(=O)Nc2ccc([N+](=O)[O-])cc2)cc1` (stereo unspecified): the largest response in the series, negative = inhibition was -10.7%.

`CC(OC(=O)c1ccccc1N1C(=O)C2C3CCC(C3)C2C1=O)C(=O)c1ccccc1` (stereo unspecified): the largest response in the series, negative = inhibition was 11.3%.

On to `CCCCN(C)CCNC(=O)C1CCCN(S(=O)(=O)c2cccc3nsnc23)C1` (stereo unspecified), for which the largest response in the series, negative = inhibition is 11.4%.

For `O=C(CN1CCCC1)Nc1sc2c(c1C(=O)Nc1ccccc1)CCCC2`, the largest response in the series, negative = inhibition is -1.37%.

Take `O=Cc1c(N2CCN(c3cccc(Cl)c3)CC2)nc2ccccn2c1=O`: the largest response in the series, negative = inhibition is -4.2%.

For `COC(=O)C1=C(N)Oc2cc(C)[nH]c(=O)c2C1c1ccc(Cl)cc1` (stereo unspecified), the largest response in the series, negative = inhibition is 1.3%.

In the case of `CCn1c(CC(=O)Nc2ccccc2C)nnc1SCC(=O)NC1=NCCS1`, the largest response in the series, negative = inhibition is 7.23%.

As to `Cc1cc(=O)[nH]c(S)c1C#N`, the Potency was 2.24 µM (active).

Consider `CC1(C)Cc2c(sc(NC(=O)C(=O)NCC3CCCO3)c2C(=O)O)CO1` (stereo unspecified), for which the largest response in the series, negative = inhibition is 8.68%.

`O=C(c1ccc(S(=O)(=O)N2CCCC2)cc1)N1CCN(c2ccccc2F)CC1`: the largest response in the series, negative = inhibition is 11.7%.

On to `Cc1cc(O)c(C2(O)C(=O)Nc3ccccc32)cc1C` (stereo unspecified), for which the largest response in the series, negative = inhibition is 0.726%.

Turning to `CC(NCCc1ccc(S(N)(=O)=O)cc1)C(=O)NCc1ccccc1` (stereo unspecified), the largest response in the series, negative = inhibition was 4.54%.

On to `COc1ccc(C(=O)NC(C)Cn2nc(C)cc2C)cc1OC1CCN(C(C)=O)CC1` (stereo unspecified), for which the largest response in the series, negative = inhibition was 12.4%.

Consider `Cc1ccccc1NC(=S)NC(=O)Cc1ccc(Cl)cc1`, for which the largest response in the series, negative = inhibition is 1.33%.

Take `c1cnc(N2CCN(c3ccc4ccccc4n3)CC2)nc1`: the largest response in the series, negative = inhibition is -3.4%.

Take `O=C(c1ccc(Cl)c(S(=O)(=O)N2CCCCC2)c1)N1CCCCCC1`: the largest response in the series, negative = inhibition is 16.4%.

With `COc1ccccc1OCCNCC(O)COc1cccc2[nH]c3ccccc3c12` (stereo unspecified), the Potency is 50.1 µM (active); the largest response in the series, negative = inhibition is -10.5% and 8.7% and -18.4%.

Take `COc1ccc(CCNCc2c(-c3ccccc3)n(C)c3ccccc23)cc1`: the Potency was 79.4 µM (active).

As to `O=[N+]([O-])c1ccc(N2CCN(c3ccc(O)cc3)CC2)c(Cl)c1`, the Potency was 50.1 µM (active).

As for `CCCn1c2ccccc2c2cnn(CC(=O)NCCCN3CCCCC3CC)c(=O)c21` (stereo unspecified), the largest response in the series, negative = inhibition is 4.88%.

Turning to `COc1ccc2c(C(=O)c3ccc(C)cc3)n(CCC(N)=O)[n+]([O-])c2c1`, the largest response in the series, negative = inhibition is -4.94%.

`Oc1c(C(c2ccco2)N2CCC3(CC2)OCCO3)sc2ncnn12` (stereo unspecified): the Potency is 28.2 µM (active).

Turning to `Cc1nn2c(c1-c1ccccc1)N=C(c1ccco1)CC2c1ccccc1` (stereo unspecified), the Potency is 15.8 µM (active).

Take `COC(=O)c1cccc(NS(C)(=O)=O)c1`: the largest response in the series, negative = inhibition is 9.77%.

Consider `COc1ccc(NC(=O)CCS(=O)(=O)c2cc3c(cc2Cl)NC(=O)CO3)cc1OC`, for which the largest response in the series, negative = inhibition was 8.75%.

Regarding `COc1ccccc1NC(=O)c1ccc(N2CC3CC(C2)c2cccc(=O)n2C3)c(NC(=O)c2cccnc2)c1` (stereo unspecified), the Potency is 31.6 µM (active).

For `CN(C)c1nc(NN)nc(Nc2ccc(F)cc2)n1`, the largest response in the series, negative = inhibition is -5.52%.

In the case of `COc1ccc(-c2onc3ccc(C(C)=O)cc23)cc1`, the largest response in the series, negative = inhibition was 15.7%.

For the compound `Cc1nonc1C1CCCN1C(=O)c1cc(COc2cccc(C(F)(F)F)c2)on1` (stereo unspecified), the largest response in the series, negative = inhibition is 14.2%.

As to `Cc1ccc(C)c2[nH]c(=O)c(CCNC(=O)c3cccs3)cc12`, the largest response in the series, negative = inhibition was 6.07%.

As to `COc1ccc(OC)c([C@H](O)CNC(=O)CN)c1`, the largest response in the series, negative = inhibition was 4.71%.

As for `COc1ccc(NS(=O)(=O)c2cccc3nsnc23)cc1Cl`, the largest response in the series, negative = inhibition is 13.3%.

Regarding `Cc1nnc(N/N=C/c2cccs2)[nH]c1=O`, the Potency was 89.1 µM (active).

`COc1ccc(N2C(=O)C3CCCN3C2c2cccs2)cc1` (stereo unspecified): the largest response in the series, negative = inhibition was -3.66%.

`Cc1cccc([C@@H]2[C@@H]3C(=O)N(Cc4ccccc4)C(=O)[C@@H]3[C@]3(C)C(=O)N(c4ccc(Br)cc4)C(=O)N23)c1`: the largest response in the series, negative = inhibition was 0.791%.

`CC1(C)CC(=O)C=C(Nc2ccccc2)C1`: the largest response in the series, negative = inhibition is 25.1%.

As to `O=C1C=CC(=O)N1c1ccc(N2CCCCC2)cc1`, the Potency is 7.08 µM (active).

Turning to `CCOC(=O)c1c(N)sc(C(C)=O)c1C`, the largest response in the series, negative = inhibition was -34.1%.

As to `Cc1ccc(OCCCn2c(=O)oc3ccccc32)cc1`, the largest response in the series, negative = inhibition was -10.3%.

In the case of `CCOc1ccc(C(=O)Nc2c3c(nn2-c2ccccc2)CS(=O)(=O)C3)cc1`, the largest response in the series, negative = inhibition is 11.5%.

For `CC(=O)Nc1c2c(nn1-c1ccc(C)cc1C)CS(=O)C2` (stereo unspecified), the largest response in the series, negative = inhibition is 9.45%.

As to `C=CCOC(=O)C(C(C)=O)C(NC(=O)OC)c1ccccc1` (stereo unspecified), the largest response in the series, negative = inhibition is 17.2%.

On to `CC(C(=O)NC1CCS(=O)(=O)C1)N1C(=O)/C(=C/c2ccc(Cl)cc2)SC1=S` (stereo unspecified), for which the largest response in the series, negative = inhibition was -16.1%.

For the compound `CCCCn1c(SCC(=O)NCC2CCCO2)nc2ccc(N3CCOCC3)cc2c1=O` (stereo unspecified), the Potency is 39.8 µM (active).

`Cc1cc(=O)[nH]c(N/N=C/c2c(C)nn(-c3ccccc3Cl)c2Cl)n1`: the largest response in the series, negative = inhibition is -9.72%.

As to `CCN(CC(=O)Nc1ccc(S(=O)(=O)N2CCCC2)cc1)CC(=O)Nc1cccc(OC)c1`, the Potency was 79.4 µM (active).

With `CC1CCN(C(=O)C2CCN(S(=O)(=O)N3CCC4(CC3)OCCO4)CC2)CC1`, the largest response in the series, negative = inhibition is 17.9%.

For `Cc1ccc(-c2n[nH]c(=S)n2/N=C/c2cc3c(cc2[N+](=O)[O-])OCO3)cc1`, the largest response in the series, negative = inhibition is -22.6%.

As for `O=C(NCc1cc(F)cc(C(F)(F)F)c1)C1CCC(=O)N(C2CCCC2)C1` (stereo unspecified), the largest response in the series, negative = inhibition was 6.77%.

Regarding `N#Cc1cccc(NC(=O)CN2CCCCCC2)c1`, the largest response in the series, negative = inhibition was 7.01%.

(Values after PubChem BioAssay AID1490 (National Center for Advancing Translational Sciences (NCATS), 2009).)
